Screening results: PubChem BioAssay, National Center for Advancing Translational Sciences (NCATS)
Shown are actives, neighbours in structure and some others; about 6.9% of the full set was active somewhere.
SW480 rereplic – inducers of DNA re-replication in SW480 colon cancer cells. SW480 DNA re-replication, Hoechst DNA content imaging, 48 h. 1.8% of 340,000 active. Potency, µM (doses to about 46.1 µM), for the others: at the highest dose re-replication activation, actives largely listed as activators. AID 624297; note: potency is the fitted concentration of half-maximal effect; % of control where 0% means no effect; nearly all actives have a fitted effect of over 55% in size
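Image-based DNA-content assay: after two days of treatment, nuclei were labelled with the DNA dye Hoechst and imaged, and hits were compounds raising the count of nuclei showing high fluorescence intensity.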
ASM inhibitor – blocks human secretory acid sphingomyelinase | Potency, µM (doses to about 57.5 µM), for inactives: top-dose activity change, negative = inhibition, hits mostly inhibitors | 0.006% of 340,000 active | placental ASM, HMU-PC fluorogenic substrate, 60 min | P17405; note: potency is the fitted concentration of half-maximal effect
Target sequence (P17405 47-631 limits assumed): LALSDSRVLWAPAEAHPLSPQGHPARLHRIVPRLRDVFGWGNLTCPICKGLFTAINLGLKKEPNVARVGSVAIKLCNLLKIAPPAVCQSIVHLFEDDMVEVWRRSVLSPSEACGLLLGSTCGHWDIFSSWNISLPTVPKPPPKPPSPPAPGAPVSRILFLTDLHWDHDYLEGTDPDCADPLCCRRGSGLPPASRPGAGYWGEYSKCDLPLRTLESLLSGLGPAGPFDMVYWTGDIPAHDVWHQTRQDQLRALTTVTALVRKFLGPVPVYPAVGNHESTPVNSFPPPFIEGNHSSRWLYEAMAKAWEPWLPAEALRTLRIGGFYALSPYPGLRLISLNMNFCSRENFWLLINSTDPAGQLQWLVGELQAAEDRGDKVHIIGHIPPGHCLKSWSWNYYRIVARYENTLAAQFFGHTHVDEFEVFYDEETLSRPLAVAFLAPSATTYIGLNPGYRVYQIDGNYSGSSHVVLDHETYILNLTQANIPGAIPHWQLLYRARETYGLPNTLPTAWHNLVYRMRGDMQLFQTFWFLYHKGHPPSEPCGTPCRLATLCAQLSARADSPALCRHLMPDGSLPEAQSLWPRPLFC
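Human placenta-derived ASM enzyme was preincubated with compound for 10 minutes at room temperature, then given fluorogenic substrate HMU-PC0 (9 uM final) for 60 minutes at 37 °C; a pH 10 stop preceded fluorescence reading at Ex 386/Em 447 nm.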
Giardia killer – kills Giardia lamblia; activity change, % at 7.66 µM, hits read low; 0.15% of 340,000 active; AID 540267; Giardia lamblia trophozoite viability; in the data active = activity change below about -80%; inconclusive = between about -30% and that limit;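 note: parasites exposed to compound for two days anaerobically before the ATP read; % is set by controls: 0 for no effect and ±100 for the full control effect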
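Killing of trophozoites was scored by loss of ATP luminescence after a 48 hrs anaerobic exposure to compounds at 37 deg C, using 100 cells per well.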
KB-3-1 cytotox – KB-3-1 parental cell cytotoxicity; 1.4% of 400,000 active; Potency, µM (top dose mostly 46.1 µM), actives largely listed as cytotoxic; AID 1347075; KB-3-1 viability, CellTiter-Glo ATP luminescence, 72 h; note: potency is the fitted concentration of half-maximal effect; % is set by controls: 0 for no effect and ±100 for the full control effect; nearly all actives have a fitted effect of over 60% in size
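Using CellTiter-Glo luminescence, growth of non-resistant KB-3-1 adenocarcinoma cells is assessed 72 h after pin-tool compound addition at 37 °C. Normalized responses across the concentration series yield fitted curves.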
MCF10A rerep – DNA re-replication induction in MCF 10a cells | MCF 10A DNA re-replication, Hoechst nuclear intensity, 48 h | Potency, µM (titrated, usually from 46.1 µM), for inactives: at the highest dose activity, positive = re-replication, usual class: activators | 2.9% of 350,000 active | AID 624296; note: potency is the fitted concentration of half-maximal effect; % of control where 0% means no effect; nearly all actives have a fitted effect of over 50% in size
KB-V1 MDR tox – kills drug-selected multidrug resistant KB-V1 cells; KB-V1 MDR cells viability, CellTiter-Glo, 72 h; Potency, µM (titrated, usually from 46.1 µM), usual class: cytotoxic; 3.4% of 400,000 active; note: potency is the fitted concentration of half-maximal effect; % is set by controls: 0 for no effect and ±100 for the full control effect; nearly all actives have a fitted effect of over 60% in size
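Drug-selected KB-V1 cells, grown in DMEM lacking phenol red with 10% FBS, receive compound titrations; after three days at 37 degrees C, surviving cell ATP is quantified by CellTiter-Glo luminescence and responses normalized and curve-fitted.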
* hit, by the source's call; i = inactive; ? = inconclusive; / = no result shown; ! = not confirmed by another sample. Unless noted, calls come from the whole dose curve; as a rule, active = well fitted curve in the direction sought with a large enough effect; inconclusive = small, poorly fitted or top-dose-only effect, or another doubt; inactive = no such curve, though single readings can be large; an effect the other way counts as inactive or inconclusive.

SMILES	SW480 rereplic	ASM inhibitor	Giardia killer	KB-3-1 cytotox	MCF10A rerep	KB-V1 MDR tox
Cc1ccc(S(=O)(=O)c2c(N)n(CCCN(C)C)c3nc4ccccc4nc23)cc1	23µM*	i	2	i	21µM*	i
COc1ccc(-c2ccc(SCC(=O)NC3CCCCC3)nn2)cc1	?	7%	-11	i	0%	i
COc1ccc(OC)c(CCNC(=O)c2ccc3c(c2)c(C)c(C)n3Cc2ccccc2)c1	/	/	/	?	/	i
COc1cc(-c2cc(NC=O)c3ncc(-c4ccccc4)n3c2)cc(OC)c1OC	/	/	/	i	/	?
Cc1cc(C(=O)COC(=O)c2nccnc2N)c(C)n1C	-90%	80%	-11	i	-46%	i
Cc1ccc(OCC(=O)N2CCN(c3nnc(-c4ccccc4)c4ccccc34)CC2)cc1	?	-8%	-5	?	?	4.1µM*
COc1ccc2nc(SCC(=O)N(C)C3CCCCC3)[nH]c2c1	2%	2%	-11	i	0%	21µM*
O=C(c1ccc(NS(=O)(=O)c2ccc3[nH]c(=O)[nH]c3c2)cc1)N1CCCC(C(F)(F)F)C1 (configuration not stated)	-3%	-2%	-5	i	0%	i
O=[N+]([O-])c1cc2no[n+]([O-])c2cc1N1CCCCC1	6.5µM*	-3%	-28	?	3.3µM*	i
O=S(=O)(c1ccc(Br)cc1)N1CCCN(Cc2cccc(F)c2)CC1	21µM*!	0%	-6	i	?	i
Cc1ccc(/C=C2/Sc3ccc(C(=O)N4CCN(c5ccccn5)CC4)cc3NC2=O)cc1	20%	2%	-4	i	8.2µM*	i
Nc1nc(Nc2ccccc2)nc2ccccc12	-8%	3%	?	?	0%	?
Clc1ccc(-c2ccc(/C=N/Nc3cc(N4CCOCC4)nc(N4CCOCC4)n3)o2)cc1	13µM*	i	-3	?	?	?
Cc1ccc(-n2cccc2/C=C2/C(=N)N3C(=NC2=O)SN=C3S(C)(=O)=O)cc1	-3%	23%	-14	i	16µM*	i
CC(=O)Nc1ccc(C(=O)OCC(=O)NCc2ccccc2)cc1	?	-4%	-10	?	?	i
O=C(CN1C(=O)CCn2nc(-c3ccccc3)cc21)NCc1ccc(Cl)cc1	/	/	/	i	/	i
Cc1cc(N)n2nc(C)c(-c3ccc(Cl)cc3)c2n1	13%	3%	-14	i	23%	?
Nc1c(C(=O)NCCc2ccccc2)sc2nc(N3CCOCC3)c3c(c12)CCCC3	15µM*	i	-14	i	16µM*	i
Cc1ccc(S(=O)(=O)c2cc3c(=O)n4ccccc4nc3n(C)c2=N)cc1	?	8%	4	i	?	6.5µM*
CCOC(=O)c1c(C)[nH]c(C)c1S(=O)(=O)N1CCC(C(=O)NCc2ccc(N(C)C)cc2)CC1	/	/	/	i	/	i
CNC(=O)OCc1nc(SSC(C)(C)C)n(C)c1COC(=O)NC	4.1µM*	-1%	23	?	2.9µM*	i
Cc1ccc(C(=O)NC(=S)N2CCN(c3ccccc3F)CC2)cc1	23µM*	0%	18	?	2%	i
CCSc1nnc(NC(=O)CSc2nnc(Cc3cccn3C)n2CCc2ccccc2)s1	2%	?	3	i	-2%	8.2µM*
CN(C(=O)COc1ccccc1C(=O)Nc1ccccc1)c1ccccc1	/	/	/	i	/	i
COc1ccc(S(=O)(=O)N2CCOCC2)cc1NC(=O)/C=C/c1ccc(F)cc1	0%	-10%	-15	i	-2%	i
SMILES	SW480 rereplic	ASM inhibitor	Giardia killer	KB-3-1 cytotox	MCF10A rerep	KB-V1 MDR tox
COc1ccc(S(=O)(=O)NCC(c2ccc(N(C)C)cc2)N2CCc3ccccc32)cc1F (configuration not stated)	/	/	/	i	/	i
COc1ccccc1NS(=O)(=O)c1cn(C)c(C)n1	/	/	/	i	/	?
CC(C)(C)c1ccc(C(=O)N2CCN(c3ccc(N4CCOCC4)nn3)CC2)cc1	-7%	/	-25	i	0%	?
O=C(CSc1ccc(Cl)cc1)Nc1ccc(NC(=O)c2ccco2)cc1	7%	2%	8	i	-8%	i
CCOCCCNCc1ccc(OC)cc1	1%	10%	12	i	1%	i
O=C(CCl)Nc1ccc(S(=O)(=O)NC2=NCCCCC2)cc1	?	0%	-23	15µM*	21µM*	16µM*
C[C@@H]1CN([C@H](C)CO)C(=O)CCCn2nncc2CO[C@@H]1CN(C)C(=O)CCC(F)(F)F	/	/	/	1.6µM*	/	i
Cc1ccc(-c2cc(NC=O)c3ncc(-c4cnn(C)c4)n3c2)cc1	/	/	/	10µM*	/	5.8µM*
CCOC(=O)CSc1nc2ccsc2c(=O)n1C1CCN(C(=O)OCC)CC1	-10%	8%	9	i	-5%	16µM*
Cc1nn(Cc2cccc(F)c2)c(C)c1NC(=O)c1c([N+](=O)[O-])c(C)nn1C	-2%	-1%	-7	i	4%	i
Cc1cc(C)c2cc(CN(CC3CCCO3)S(=O)(=O)c3ccc4c(c3)OCCO4)c(=O)[nH]c2c1 (configuration not stated)	24%	9%	-16	i	-46%	16µM*
O=C(O)c1cccc(Nc2nc3ccccc3nc2NS(=O)(=O)c2ccccc2)c1	1%	12%	-1	i	14%	i
Nc1ccc2nn(-c3cc([N+](=O)[O-])ccc3O)nc2c1	2%	3%	-1	i	4%	i
COc1ccc(C)cc1NC(=O)Cc1ccc(NC(=O)N2CCCCc3ccccc32)cc1	/	/	/	i	/	i
O=C(NCC(c1ccco1)N1CCc2ccccc21)C(=O)Nc1ccc(F)cc1F (configuration not stated)	?	-4%	2	4.6µM*	4.1µM*	4.1µM*
O=C(Nc1ccc(S(=O)(=O)N2CCOCC2)cc1)c1ccc([N+](=O)[O-])s1	i	0%	?	5.2µM*	13µM*	?
Cc1ccc(-n2c(Cc3cccn3C)nnc2SCC(=O)N2CCc3ccccc32)cc1	8%	-9%	-8	i	6%	6.5µM*
